The record followed here is PubChem BioAssay (NCATS).

Where “and” joins values, the source holds several entries; their conditions need not be identical. Equal values may be shown once. Results filed as inconclusive are left out. Calls of active or inactive are those of the source. Calls follow the shape of the dose curve; as a rule, active = well fitted cell-killing curve with a large enough effect; inconclusive = small, poorly fitted or top-dose-only effect; inactive = flat fitted curve, though single readings scatter.
% is scaled to controls: 0 for no effect and ±100 for the full control effect.

This test is described as follows: Cellular viability qHTS for adrenocortical cancer (ACC) cell line SW-13 (AID 1963989). Also: nearly all actives have a fitted effect of over 65% in size.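 As to activity (max response): cells grown in serum-free medium with ITS supplement.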 The settings on record: SW-13 ACC cells viability, CellTiter-Glo, 48 h; activity (max response): hits give low values. The text has this: PI: Naris Nilubol, MD Surgical Oncology Program, National Cancer Institute (NCI) National Institute of Health (NIH), Bethesda, Maryland Adrenocortical cancer (ACC) is a rare malignancy with poor survival outcomes and few treatment options. Currently, mitotane is the only FDA-approved therapy for ACC. Although adjuvant radiation therapy is rarely utilized, it has the potential to improve survival in select cases. Through a quantitative high-throughput drug screen (qHTS), we identified auranofin (AF), a thioredoxin reductase (TXNRD) inhibitor, as a promising candidate drug. This study aims to evaluate whether AF can enhance the efficacy of radiation therapy in the treatment of ACC. Two human ACC cell lines, SW-13 and NCI-H295R, were screened using the National Center for Advancing Translational Sciences (NCATS) Pharmaceutical Collection (NPC) and the Mechanism Interrogation PlatE (MIPE) library (~4,991 compounds). CellTiter-Glo (Cat # G7570, Promega, Madison, WI) was utilized to measure cell viability. Described herein are the results of the corresponding viability assay.
PROTOCOL TABLE (as described by Inglese J, Shamu CE and Guy RK. 2007) SEQUENCE No. (e.g., 1, 2, 3, etc.); […] (e.g., Cells, Incubation, Reagent, etc.); VALUE; DESCRIPTION. 1; Cells; 5 uL; white, solid-bottom, 1536-well tissue-culture treated plates. 2; Time; overnight culture at 37C with 5% CO2. 3; Compounds and control; 23 nL; Kalypsis pin tool (Wako USA) equipped with a 1536-well pin head to transfer to the assay plates. 4; Time; 48 hours; 37C with 5% CO2. 5; Reagent; 4 uL; CellTiter-Glo luminescent substrate mix. 6; Time; 20 min at room temperature. 7; Detection; Luminescence; ViewLux plate reader NOTES (numbers refer to Sequence numbers above) 1. SW13 cells were harvested from a T175 flask and resuspended in ITS-supplemented DMEM serum-free medium at a concentration of 300 000 cells/mL. Then 5 uL of resuspended cells were dispensed into each well of white, solid-bottom, 1536-well tissue-culture-treated plates using a multidrop combi dispenser. The plates were covered with stainless steel gasket lids. 2-3. The plates were cultured overnight at 37C with 5% CO2. Twenty-three nL of compounds (eight selected concentrations from the NPC / MIPE) or positive control (10 mM stock of bortezomib) in DMSO was transferred to each well of the assay plate using a pin tool (Kalypsys, San Diego, CA, USA). The final concentration of the compounds in the 5 uL assay volume ranged from 0.5 nM to 46 uM. 4-6. After 48 hours of incubation at 37C and 5% CO2, 4 uL of CellTilter-Glo luminescent substrate mix (Promega, Madison, WI, USA) was added to each well. Then the plates were incubated for 20 minutes at room temperature. 7. After incubation, luminescence was measured using a ViewLux plate reader (PerkinElmer, Waltham, MA, USA) with a clear filter was used to measure the number of metabolically competent cells. To determine compound activity in the qHTS assay, the titration-response data for each sample was plotted and modeled by a four-parameter logistic fit yielding IC50 and efficacy (maximal response) values. […] REFERENCES: Inglese J, Shamu CE and Guy RK, Reporting data from high throughput screening of small molecule libraries, Nature Chemical Biology, 2007, 3(8): 438-441. doi.org/10.1038/nchembio0807-438.
In the case of `CCN1C[C@]2(OC(=O)c3ccccc3NC(C)=O)CC[C@H](OC)[C@@]34[C@H]5CC6[C@@H](OC)C[C@](O)(C(C[C@@H]23)[C@@H]14)[C@@]5(O)[C@@H]6OC`, the activity (max response) is -5.39% (inactive).
In the case of `CC1Sc2c(C(=O)O)c(=O)c3cc(F)c(N4CCNCC4)cc3n21` (stereo not given), the activity (max response) is 7.63% (inactive).
Turning to `C[C@H]1CCC/C=C/C2C[C@H](O)C[C@H]2[C@H](O)/C=C/C(=O)O1` (stereo not given in full), the Potency is 282 nM (active).
Turning to `O=[N+]([O-])/N=C1\NCCN1Cc1ccc(Cl)nc1`, the activity (max response) is -5.88% (inactive).
Regarding `Cc1cccc(Cc2cnc[nH]2)c1C`, the activity (max response) is -10.7% (inactive).
Regarding `CCC1(CCC(C)C)C(=O)NC(=O)NC1=O`, the activity (max response) is 0.531% (inactive).
On to `COc1cccc([C@@]2(O)CCCC[C@@H]2CN(C)C)c1`, for which the activity (max response) was 2.96% (inactive).
As for `c1ccc2c(CN3CCNCC3)cccc2c1`, the activity (max response) is 3.38% (inactive).
On to `Oc1cc(Cl)ccc1Oc1ccc(Cl)cc1Cl`, for which the Potency was 7.94 µM (active) and 13 µM (active).
For the compound `CC(C)(C)NCC(O)c1ccccc1Cl` (stereo not given), the activity (max response) was 3.76% (inactive).
For the compound `CCOC(=O)NC(O)C(Cl)(Cl)Cl` (stereo not given), the activity (max response) is 3.24% (inactive).
Regarding `CCC(CC)(CNC(=O)CCCO)c1cccc(OC)c1`, the activity (max response) was 8.71% (inactive).
For `C[C@@H]1CN(C2CCC(C#N)(c3ccc(F)cc3)CC2)CC[C@]1(C(=O)O)c1ccccc1` (stereo not given in full), the activity (max response) was -0.484% (inactive).
As to `COc1cc(CC(C)N)c(OC)cc1Br` (stereo not given), the activity (max response) is -4.97% (inactive).
For `C[C@@H]1O[C@@H](O[C@@H]2C=C3CC[C@@H]4[C@H](CC[C@]5(C)[C@@H](c6ccc(=O)oc6)CC[C@]45O)[C@@]3(C)CC2)[C@H](O)[C@H](O)[C@H]1O`, the Potency is 11.2 nM (active) and 7.3 nM (active).
Consider `CCOP(=S)(OCC)O/N=C(\C#N)c1ccccc1`, for which the activity (max response) is 0.816% (inactive).
As to `O=C(O)C1=CCCN(CCOC(c2ccc(C(F)(F)F)cc2)c2ccc(C(F)(F)F)cc2)C1`, the activity (max response) is -19.1% (inactive).
Take `Oc1cccc2cccnc12`: the activity (max response) was -4.07% (inactive) and 11.1% (inactive).
In the case of `CC(C)NC(C)C`, the activity (max response) was 17.3% (inactive).
Take `CCN[C@@H](C)Cc1cccc(C(F)(F)F)c1`: the activity (max response) is -3.94% (inactive).
Consider `CCN(CC)C(=O)N[C@@H]1C=C2c3cccc4[nH]cc(c34)C[C@@H]2N(C)C1`, for which the activity (max response) was 5.3% (inactive).
For the compound `NCC1(CC(=O)O)CCCCC1`, the activity (max response) is 12.5% (inactive) and -5.41% (inactive).
Same read-out and setting: in the case of `CCC(C(N)=O)N1CCCC1=O` (stereo not given) it was -1.47% (inactive).
On the same count and under the same terms, in the case of `CCCOC(=O)c1cncn1C(C)c1ccccc1` (stereo not given) it was 12% (inactive); in that of `CC(=O)NC1CCSC1=O` (stereo not given), 9.14% (inactive).
With `C[C@]12CC[C@H]3[C@@H](CCC4=CC(=O)CC[C@@H]43)[C@@H]1CC[C@@H]2OC(=O)CCc1ccco1`, the activity (max response) was -19.1% (inactive).
The same measure, in the same setting: the result for `c1ccc2c(c1)Nc1ccccc1S2` reads -23.4% (inactive); that for `Cc1ccccc1-n1c(Cn2ncc3c(N)ncnc32)nc2cccc(C)c2c1=O`, 2.46% (inactive).
For `CC(=O)OC1(c2ccccc2)CCN(CCc2ccccc2)CC1`, the activity (max response) is -14.1% (inactive).
In the case of `O=C(Nc1ccccc1-c1ccc(Cl)cc1)c1cccnc1Cl`, the activity (max response) is -12.7% (inactive).
As to `O=C(O)CCCOc1ccc(Cl)cc1Cl`, the activity (max response) is -0.391% (inactive).
As for `N#Cc1nn(-c2c(Cl)cc(C(F)(F)F)cc2Cl)c(N)c1S(=O)C(F)(F)F` (stereo not given), the Potency was 5800 nM (active).
Turning to `CC[C@@H](C(N)=O)N1CCCC1=O`, the activity (max response) is -2.57% (inactive).
`O=P1(N(CCCl)CCCl)NCCCO1` (stereo not given): the activity (max response) was 0.4% (inactive) and 11% (inactive).
Regarding `COc1cccc2c1C(=O)c1c(O)c3c(c(O)c1C2=O)C[C@@](O)(C(=O)CO)CC3OC1CC(N2CCOC(OC)C2)C(O)C(C)O1` (stereo not given in full), the Potency was 100 nM (active).
For `C[C@@H]1CC[C@H]2[C@@H](C)C(=O)O[C@@H]3O[C@@]4(C)CC[C@@H]1[C@]32OO4`, the activity (max response) is -4.33% (inactive) and -19.2% (inactive).
For `O=C(CCCN1CCC(n2c(=O)[nH]c3ccccc32)CC1)c1ccc(F)cc1`, the activity (max response) is -18.7% (inactive).
Consider `C[C@H]1CNCCc2ccc(Cl)cc21`, for which the activity (max response) was -1.47% (inactive).
In the case of `CC[C@H](O)C(C[C@H](C)N(C)C)(c1ccccc1)c1ccccc1`, the activity (max response) is -19.9% (inactive).
Regarding `CCc1cc2c(s1)-n1c(C)nnc1CN=C2c1ccccc1Cl`, the activity (max response) was 12.2% (inactive).
